Results filed as inconclusive are left out. The source made the active and inactive calls. Rule for the calls: active = hit-call score of the fitted dose curve at least 0.9, where 1 is the maximum; inconclusive = response in the unintended direction; inactive = score below 0.9.

Outcome and AC50 data for 30 compounds are collected here from PubChem BioAssay (EPA / NIEHS).

human Retinoic Acid Receptor beta (RARb), RARB (gene 5915), sequence (P10826 whole entry, looked up): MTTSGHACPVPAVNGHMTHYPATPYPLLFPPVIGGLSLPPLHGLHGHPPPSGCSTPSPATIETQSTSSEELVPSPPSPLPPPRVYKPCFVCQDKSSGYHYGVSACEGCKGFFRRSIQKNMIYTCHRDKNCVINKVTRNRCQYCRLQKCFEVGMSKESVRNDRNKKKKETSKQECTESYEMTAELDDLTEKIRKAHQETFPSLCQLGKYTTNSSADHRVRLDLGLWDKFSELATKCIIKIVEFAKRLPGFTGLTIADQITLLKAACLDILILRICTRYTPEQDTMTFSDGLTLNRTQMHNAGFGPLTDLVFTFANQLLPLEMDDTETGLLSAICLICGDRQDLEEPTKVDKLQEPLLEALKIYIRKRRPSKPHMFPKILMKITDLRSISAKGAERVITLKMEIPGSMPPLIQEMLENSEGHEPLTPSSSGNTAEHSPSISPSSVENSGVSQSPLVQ

The experiment has as its target human Retinoic Acid Receptor beta (RARb), RARB (gene 5915) (UniProt P10826). The experiment in a line: ATG_RARb_TRANS: Attagene TRANS-FACTORIAL HepG2 Assay for human Retinoic Acid Receptor beta (AID 2283004). As for the experimental part:
ATG_TRANS is a cell-based, multiplexed-readout assay that uses HepG2, a human liver cell line, with measurements taken at 24 hours after chemical dosing in a 24-well plate.ATG_RARb_TRANS is one of 30 assay component(s) measured or calculated from the ATG_TRANS assay. It is designed to make measurements of mRNA induction, a form of inducible reporter, as detected with fluorescence intensity signals by Reverse transcription polymerase chain reaction (RT-PCR) and Capillary electrophoresis technology.Data from the assay component ATG_RARb_TRANS was analyzed into 1 assay endpoint. This assay endpoint, ATG_RARb_TRANS, was analyzed in the positive analysis fitting direction relative to DMSO as the negative control and baseline of activity. Using a type of inducible reporter, measures of mRNA for gain-of-signal activity can be used to understand the reporter gene at the transcription factor-level as they relate to the gene RARB. Furthermore, this assay endpoint can be referred to as a primary readout, because this assay has produced multiple assay endpoints where this one serves a reporter gene function. To generalize the intended target to other relatable targets, this assay endpoint is annotated to the nuclear receptor intended target family, where the subfamily is non-steroidal.
Human liver HepG2 cells are transiently transfected with multiple reporter transcription units (MRTUs) in 6-well plates using FuGene 6 reagent (Roche; 3 ml FuGene/1 mg DNA). The MRTU constructs are regulated by a cis-regulating element (promoter). […] A major difference between the CIS and TRANS system is that in CIS activities of endogenous TFs are measured, whereas the TRANS assay evaluates changes in activities of exogenous, chimeric NR-Gal4 proteins. […] At the end of 24 hour incubation, total RNA was isolated using TriZol reagent (Invitrogen). The isolated RNA is then reverse-transcribed using oligo(dT) primer and Mo-MLV reverse transcriptase (Invitrogen) with DNAse I (Ambion) treatment for 30 min. The one-tenth of the produced cDNA was amplified by PCR using Taq DNA polymerase (Invitrogen) and two reporter sequence-specific primers. The PCR products were fluorescently labeled by primer extension with 6-arboxyfluorescein (6-FAM) 5'-labeled reporter sequence-specific primer (2 min at 95 C, 20 s at 68 C and 10 min at 72 C) and these products were digested with 5U of HpaI (New England Biolabs) for 2h at 37 C. The fragments were purified using Qiaquick PCR columns (Qiagen), analyzed on an ABI 3130xL genetic analyzer (Applied Biosystems) with peak positions identified by using a set of X-rhodamine (ROX)-labeled MapMarker1000 molecular weight standards (BioVentures). The raw capillary electrophoresis data was processed using Attagraph software (Attagene).
In the case of `CC(O)C(F)(F)C(F)(F)F` (stereo not given), the outcome was inactive.
Regarding `O=C(O)C(F)(F)C(F)(F)C(=O)O`, the outcome was inactive.
As for `Cc1ccc(O)cc1C`, the compound was classed as inactive.
For `OCC(F)(F)OC(F)(F)C(F)(F)OC(F)(F)CO`, the compound was classed as inactive.
Still for that read-out and setting: as for `Cn1[nH]nnc1=S`, the entry is “inactive”; as for `Clc1ccc(Oc2ccccc2)cc1`, “inactive”.
Still for that read-out and setting: in the case of `CN(C)C(=O)Cl` it was “inactive”; in that of `FC(F)(F)c1ccc(Cl)cc1`, “inactive”; in that of `CCOC(=O)c1ccccc1C(=O)OCC`, “inactive”.
Same read-out and setting: in the case of `FC(F)(F)C(F)(C(F)(F)F)C(F)(F)C(F)(F)CC1CO1` (stereo not given) it was “inactive”.
In the case of `CC(C)CBr`, the compound was classed as inactive.
Regarding `CCCN(CCC)c1c([N+](=O)[O-])cc(C(C)C)cc1[N+](=O)[O-]`, the compound was called inactive.
Still for that read-out and setting: in the case of `N#Cc1ccc(O)cc1` it was “inactive”.
Turning to `ClC1=C(Cl)C2(Cl)C3C(Cl)C(Cl)CC3C1(Cl)C2(Cl)Cl` (stereo not given), the half-maximal activity concentration (AC50) was 24.3 µM (active).
As for `CC(C)Nc1ccc(Nc2ccccc2)cc1`, the call was inactive.
The same measure, in the same setting: as for `CCCCOCCOP(=O)(OCCOCCCC)OCCOCCCC`, the entry is “inactive”; as for `CCCCc1ccc(O)cc1`, “inactive”.
Still for that read-out and setting: in the case of `Cc1c([N+](=O)[O-])cc2c(c1[N+](=O)[O-])C(C)(C)CC2(C)C` it was “inactive”.
Still for that read-out and setting: as for `CCNc1nc(Cl)nc(NC(C)(C)C)n1`, the entry is “inactive”; as for `CO/N=C(/C(=O)OC)c1ccccc1COc1ccccc1C`, “inactive”; as for `Nc1ccc2ccccc2c1`, “inactive”.
Regarding `O=C(O)C(F)(OC(F)(F)C(F)(F)C(F)(F)F)C(F)(F)F` (stereo not given), the compound was classed as inactive.
With `CCCCC(CC)COP(=O)(Oc1ccccc1)Oc1ccccc1` (stereo not given), the result was inactive.
Same read-out and setting: as for `CCCCCCCc1ccc(O)cc1`, the entry is “inactive”.
Same read-out and setting: as for `OCC(F)(F)OC(F)(F)C(F)(F)OC(F)(F)C(F)(F)OC(F)(F)F`, the entry is “inactive”.
Same read-out and setting: in the case of `N#Cc1c(-c2ccc(Cl)cc2)[nH]c(C(F)(F)F)c1Br` it was “inactive”.
Regarding `CC(O)C#N` (stereo not given), the result was inactive.
The same measure, in the same setting: in the case of `c1cc2c3c(cccc3c1)CC2` it was “inactive”; in that of `NC(=O)C(F)(F)C(F)(F)F`, “inactive”.
On the same count and under the same terms, in the case of `COC(=O)C(F)(F)C(F)(F)OC(F)(C(F)(F)F)C(F)(F)OC(F)=C(F)F` (stereo not given) it was “inactive”.
